Experimental findings from PubChem BioAssay AID1117319 (Southern Research Institute, 2015) are described below.

As a reminder, the inhibition is the relative decrease from the control value, in per cent.

Values joined by “and” are separate entries in the source; they are usually repeats but may differ in a detail not shown here. Identical values can stand only once. The whole screen tested about 260,000 compounds, of which about 1,500 (0.58%) were called active. Roughly 5% stayed inconclusive and do not appear here. Only a sample is shown. Results with a measured potency or affinity are listed apart. Unmarked numbers belong to inactive results.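 How the source made its calls: active means inhibition above a set limit at one or more doses, reproduced on every date tested; inconclusive means results disagree between test dates, or hit never tested in dose response; inactive means the rest.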

This experiment concerns the target Virion infectivity factor (Human immunodeficiency virus type 1 group M subtype B (isolate BH10)) + Virion infectivity factor (Human immunodeficiency virus type 1 group M subtype B (isolate BRU/LAI)) + Virion infectivity factor (Human immunodeficiency virus type 1 group M subtype B (isolate PCV12)) + Virion infectivity factor (Human immunodeficiency virus type 1 group M subtype B (isolate HXB2)) + DNA dC->dU-editing enzyme APOBEC-3G (Homo sapiens) (UniProt P69720+P69721+P69722+P69723+Q9HC16). As to the kind of experiment: HIV-1 Vif–A3G interaction blockers – biochemical, TR-FRET, GST-Vif 1-94, biotin-A3G peptide, dose response retest, primary screen (AID 1117319).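 Further: Vif residues 1-94 fused to GST binding biotinylated APOBEC3G peptide 110-148; 0% = full assay without inhibitor and 100% = GST in place of GST-Vif.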 The settings on record: TR-FRET GST-Vif / biotin-A3G peptide binding; stronger effect = higher value. A general note: In TR-FRET formats the signal depends on donor and acceptor labels being close together.
With `O=C(CSc1nnc2ccccn12)NNC(=O)c1cccc([N+](=O)[O-])c1`, the inhibition was -9.15%.
`COc1cc2nc(CCc3ccccc3)oc(=O)c2cc1OC`: the inhibition is 19.2%.
With `N#Cc1ccc2c(c1)nc1ccccn12`, the inhibition was 16.5%.
With `Clc1cc2nc3ccccn3c2cc1Cl`, the inhibition is -1.52%.
Consider `CC1=CN2CC(O)CN=C2C=C1` (stereo not drawn), for which the inhibition is -3.44%.
With `Cc1cnc(C(=O)OCC(=O)N(Cc2ccccc2)C(C)(C)C)cn1`, the inhibition is -7.28%.
Consider `Cc1cc(C(=O)OCC(=O)c2ccc3c(c2)OCCO3)c(C)o1`, for which the inhibition is 7.16%.
Turning to `COC(=O)CCN(C(=O)c1ccc(Cl)c([N+](=O)[O-])c1)c1ccccn1`, the inhibition is 21.1%.
For `O=[N+]([O-])c1ccc2c(c1)N([O-])C1(CCCCC1)[N+]2=O`, the inhibition was -0.91%.
With `CN1c2ccc([N+](=O)[O-])cc2N(C)C1(C)c1ccccc1` (stereo not drawn), the inhibition was -8.03%.
To `O=C(COC(=O)c1ccc(S(=O)(=O)N2CCOCC2)cc1)Nc1ccccc1F` belongs -5.99%.
The same measure for `C=CCN(CC=C)C(=S)NC(=O)c1ccc(C)c(Br)c1`: 3.99%; for `C=CCN(CC=C)C(=S)NC(=O)c1ccc(OC)c(Br)c1`: 3.9%; for `C[n+]1ccn(CC(=O)c2cccs2)c1`: -0.3%.
The same measure for `O=[N+]([O-])c1ccc2nc(CN3CCCCC3)[nH]c2c1`: -2.67%; for `Nc1ccc(C(=O)C(=O)c2ccc(N)cc2)cc1`: -4.86%; for `Nc1ccc(C(=O)NCCCCCCNC(=O)c2ccc(N)cc2)cc1`: -3.48%.
Consider `CC(C)=CCN1CCN(Cc2cccn2-c2nccs2)CC1CCO` (stereo not drawn), for which the inhibition was 3.13%.
Turning to `C/C(=N\NC(=O)CNC(=O)c1ccco1)c1ccc(Br)cc1`, the inhibition was -0.8%.
The same measure for `COc1ccc(/C=C/c2nc3ccccc3c(=O)n2-c2cccc(C(=O)O)c2)cc1`: -12.6%; for `CCn1c(/C=C/c2ccc(O)c(O)c2)nc2ccccc2c1=O`: 23.1%.
As to `CC1(C)Cc2c(C#N)c(N)sc(=S)c2CO1`, the inhibition was 18.9%.
For `N#Cc1c(N)sc2c1CCCCCC2`, the inhibition is 22.4%.
As to `CS(=O)(=O)N1CCC(C(=O)Nc2cccc(C(F)(F)F)c2)CC1`, the inhibition is 30.5%.
The same measure for `COc1ccc(CCNC(=O)COC(=O)/C=C/c2ccc3c(c2)OCO3)cc1`: -7.05%; for `CCc1ccc(-n2c(O)c(C=NCCN(CC)CC)c(=O)[nH]c2=O)cc1`: 1.67%; for `CC(=O)N1CCN(c2ccc(N=Cc3c(O)n(Cc4ccccc4)c(=O)[nH]c3=O)cc2)CC1`: 15.1%.
To `COc1ccc(CCn2c(N)cc(=O)[nH]c2=O)cc1OC` belongs -7.47%; to `COc1ccc(CCn2c(O)c(C=Nc3cccc(F)c3)c(=O)[nH]c2=O)cc1OC`, 22.7%.
To `COc1cccc(CNS(=O)(=O)c2ccc3c(c2)CCN3C(=O)C2CC2)c1` belongs 5.57%; to `CCCC(NC(=O)CCc1c(C)c2cc3c(-c4ccccc4)coc3cc2oc1=O)C(=O)O` (stereo not drawn), -3.65%.
As for `O=c1cc(O)n(-c2ccccc2)c(=S)[nH]1`, the inhibition is 30.2%.
Regarding `O=c1cc(O)n(-c2ccc(Cl)cc2)c(=S)[nH]1`, the inhibition was -0.58%.
With `CC(C)[C@H](NC(=O)c1c(F)cccc1F)C(=O)OCC(=O)NC(=O)NC1CCCC1`, the inhibition was -7.96%.
To `Cc1ccccc1S(=O)(=O)c1c(C)cc(C)n(C)c1=O` belongs 6.26%; to `Cc1cccc(C(=O)NNS(=O)(=O)c2ccc(F)cc2)c1`, -1.42%.
Consider `O=C(N/N=C/c1cccc([N+](=O)[O-])c1)c1cccc2cc[nH]c12`, for which the inhibition was -4.35%.
On to `CC1=C(C(N)=O)C(c2cccs2)n2nc(-c3cccc(C)c3)nc2N1` (stereo not drawn), for which the inhibition was 10.3%.
The same measure for `COC(=O)C1=C(C)NC2=C(C(=O)CC(c3cccs3)C2)C1c1ccsc1` (stereo not drawn): 3.51%.
With `CC1=C(C(=O)Nc2ccccc2F)C(c2ccsc2)C2=C(CC(C)(C)CC2=O)N1` (stereo not drawn), the inhibition was 0.63%.
As for `CCCn1c(N)c(N(CCOC)C(=O)c2cc(-c3ccco3)nc3ccccc23)c(=O)[nH]c1=O`, the inhibition is 22.8%.
On to `Cc1cccc(C)c1NC(=O)COC(=O)c1cccnc1`, for which the inhibition was 0.67%.
With `CCNC(=O)COC(=O)c1cc(-c2ccc(OC)cc2)nc2ccccc12`, the inhibition is 17.1%.
To `CCCCN(C(=O)c1cc(-c2ccco2)nc2ccccc12)c1c(N)n(CCCC)c(=O)[nH]c1=O` belongs 22.2%; to `Cc1ccc(-c2cc(C(=O)OCC(=O)N(C)C3CCS(=O)(=O)C3)c3ccccc3n2)c(C)c1` (stereo not drawn), 5.39%.
On to `O=C(COC(=O)c1cc(-c2cccnc2)nc2ccccc12)Nc1ccc(F)cc1F`, for which the inhibition was -4.09%.
For the compound `O=C(COC(=O)c1cc(-c2ccco2)nc2ccccc12)NCc1ccccc1`, the inhibition is 27.6%.
As to `CN(C(=O)COC(=O)c1cc(-c2ccc(Cl)s2)nc2ccccc12)C1CCS(=O)(=O)C1` (stereo not drawn), the inhibition was -9.51%.
As for `COc1ccc(-c2nnc(SCC(N)=O)n2N)cc1`, the inhibition was -2.53%.
For the compound `O=[N+]([O-])c1ccc(/C=N/N2CCN(c3ccncc3S(=O)(=O)N3CCCCC3)CC2)cc1`, the inhibition is -3.38%.
The same measure for `O=C(c1cccc2ccccc12)C1CCCN(C(=O)C2CCOCC2)C1` (stereo not drawn): 3.16%; for `CCn1c(SCC(=O)Nc2sc3c(c2C#N)CCCC3)nnc1-c1ccco1`: 3.19%.
For `COc1cccc(NC(=S)NCCc2ccccn2)c1`, the inhibition is -0.67%.
Regarding `Cc1ccc(N2CC(C(=O)OCC(=O)c3c(N)n(CC(C)C)c(=O)n(C)c3=O)CC2=O)cc1` (stereo not drawn), the inhibition is -1.07%.
On to `COC(=O)CSc1cc(C)nc(NC(C)=O)n1`, for which the inhibition was 3.6%.
As for `CC(C(=O)OCC(=O)Nc1ccc2c(c1)OCO2)N1C(=O)c2ccccc2C1=O` (stereo not drawn), the inhibition is 5.56%.
`CCN(CC)S(=O)(=O)c1cccc(C(=O)N[C@H](C(=O)OCC(N)=O)C(C)C)c1`: the inhibition is 19%.
With `CC(C)c1ccc(C(=O)OCC(=O)c2c(N)n(C)c(=O)n(C)c2=O)cc1`, the inhibition was 2%.
Consider `Clc1c(-c2ccccc2)nnn1-c1ccccc1`, for which the inhibition was -12%.
The same measure for `Cc1cc(C(=O)N2CCN(c3cccc(Cl)c3)CC2)c(C)o1`: -5.08%.
On to `CCOC(=O)C1CCCN(C(=O)c2cc(-c3ccc(C)cc3)nc3ccccc23)C1` (stereo not drawn), for which the inhibition was 10.1%.
Consider `O=C(OCC(=O)N1CCN(C(=O)c2ccco2)CC1)c1cc(-c2ccc(F)cc2)nc2ccccc12`, for which the inhibition is -2.07% and -4.96%.
The same measure for `Cc1cc(C(=O)OCC(=O)NCc2ccc3c(c2)OCO3)c2ccccc2n1`: -5.38%; for `CCOC(=O)C1CCCN(C(=O)c2cc(-c3ccccc3)nc3ccccc23)C1` (stereo not drawn): -11.1%; for `O=C(OCC(=O)N1CCN(C(=O)c2ccco2)CC1)c1cc(-c2ccccc2)nc2ccccc12`: -3.01%.
Consider `O=C(COC(=O)c1ccco1)NCc1ccc2c(c1)OCO2`, for which the inhibition is 18.2%.
Take `O=C(Nc1ccc2oc(-c3cccnc3)nc2c1)c1cc2ccccc2o1`: the inhibition was 20.3%.
As for `COc1ccc(-n2nnc3c(=O)n(Cc4cc(C)ccc4C)cnc32)cc1`, the inhibition is -0.91%.
On to `CCN(CC)CCNC(=O)c1cc([N+](=O)[O-])c(N(C)C)cc1OC`, for which the inhibition is 12.4%.
Regarding `COc1ccccc1NC(=S)NCCSc1ccc(C)cc1`, the inhibition was 9.9%.
With `O=C1/C(=C/c2cccc(Br)c2)SC(=S)N1CCC(=O)N(CCO)c1ccccc1`, the inhibition is -10.6%.
On to `Cc1ccc(S(=O)(=O)N2CCCCC2)cc1C(=O)NCCCN1CCOCC1`, for which the inhibition was 1.73%.
As to `Cc1cc(C)c(S(=O)(=O)NCC2CCC(C(=O)NCCCN3CCOCC3)CC2)c(C)c1` (stereo not drawn), the inhibition was 3.66%.
`COc1ccc(S(=O)(=O)NCC2CCC(C(=O)N3CCC4(CC3)OCCO4)CC2)cc1` (stereo not drawn): the inhibition is 0.18% and -4.29%.
Consider `Cc1ccc(-n2nc3c(c2NC(=O)c2ccccc2Br)CS(=O)C3)cc1` (stereo not drawn), for which the inhibition is 0.72%.
On to `O=c1[nH][nH]c(C(F)(F)F)c1/C=N/N1CCOCC1`, for which the inhibition is -7.03%.
On to `C/C(=N\Nc1ccc(Cl)c(C(=O)O)c1)c1ccccn1`, for which the inhibition was -6.06%.
In the case of `C/C(=N\Nc1ccc(Cl)c(C(=O)O)c1)c1cccs1`, the inhibition is -4.46%.
The same measure for `COC(=O)C1=C(C)N(Cc2ccco2)C(=O)/C1=C\c1ccc([N+](=O)[O-])cc1`: -12.1%.
On to `COC(=O)C1=C(C)NC(=O)/C1=C\c1ccc2c(c1)OCO2`, for which the inhibition was 16%.
As for `COC(=O)C1=C(C)N(C)C(=O)/C1=C\c1ccco1`, the inhibition was 9.7%.
`COC(=O)C1=C(C)NC(=O)/C1=C\N(C)C`: the inhibition is 5.9%.
In the case of `CCOc1cc(/C=C2\C(=O)N(Cc3ccco3)C(C)=C2C(=O)OC)ccc1O`, the inhibition was 24.1%.
For `COC(=O)C1=C(O)/C(=C\c2cc(C)n(-c3ccccc3F)c2C)N=C1C`, the inhibition was 25.1%.
The same measure for `CCN1C(=O)/C(=C\c2cccs2)C(C(=O)OC)=C1C`: 2.01%; for `COC(=O)C1=C(C)NC(=O)/C1=C\c1cc(C)n(-c2c(C)cccc2C)c1C`: 22.2%; for `CC(Sc1ncccn1)C(=O)Nc1ccc2c(c1)OCCO2` (stereo not drawn): -5.22%.
With `Nc1cc(S(=O)(=O)Nc2ccc(Cl)cc2)ccc1N1CCOCC1`, the inhibition was 0.79%.
The same measure for `COc1ccccc1Nc1nnc(SCC(=O)NC2CCCC2)s1`: -10.8%; for `O=C(CCCOc1ccccc1)N1CCN(C(=O)c2ccco2)CC1`: -5.18%; for `Cc1ccc(-c2nnc(-c3ccncc3)n2-c2ccc(C)cc2)cc1`: -0.95%.
The same measure for `C=CCN1C(=O)/C(=C\c2cccs2)C(C(=O)OC)=C1C`: 0.55%; for `COC(=O)C1=C(C)N(CC(C)C)C(=O)/C1=C\c1cccs1`: 2.91%.
